In the library only some 9.2% were active in any assay of this set; here they are far more common.
NPC1 promoter act: qHTS Assay for NPC1 Promoter Activators; Huh7 NPC1 promoter luciferase reporter, 24 h; Potency, µM (series often up to 9.22 µM), without a hit: at the top dose activation, actives largely listed as activators; actives 2.4% (n = 320,000); AID 485313, 2010; further: % of control where 0% means no effect; nearly all actives have a fitted effect of over 60% in size
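Cells: Huh7 expressing luciferase under the NPC1 promoter, 1500/well. Seeded 2 h, compound added, incubated 24 h at 37 °C. Luciferase reagent, 10 min ambient, then luminescence.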
Rab9 promoter act: qHTS Assay for Rab9 Promoter Activators | AID 485297, 2010 | Potency, µM (doses to about 9.22 µM), for inactives: at the top dose activation, negative = inhibition, usual class: activators | Huh7 Rab9 promoter-luciferase reporter, luminescence, 24 h | actives 2.8% (n = 320,000); further: % of control where 0% means no effect; nearly all actives have a fitted effect of over 60% in size
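Luciferase signal after 10 min detection reagent at ambient indicates Rab9 promoter upregulation; stably transfected Huh7 cells were treated 24 h with compound in DMSO at 37 °C, 5% CO2.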
ELG1 genotox: qHTS screen for small molecules that induce genotoxicity in human embryonic kidney (HEK293T) cells expressing luciferase-tagged ELG1 | HEK293T ELG1-luciferase reporter, luminescence, 16 h | Potency, µM (series often up to 46 µM), for inactives: at the highest dose activity change, positive = activation, most hits filed as activators | actives 1.3% (n = 330,000) | AID 504466, 2011; further: % of control where 0% means no effect; nearly all actives have a fitted effect of over 60% in size
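Genotoxic stress is detected as increased luminescence from luciferase-tagged ELG1 in HEK293T cells, measured with ONE-Glo after a 16 hr treatment at 37 °C.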
ELG1 DNA repair: qHTS screen for small molecules that inhibit ELG1-dependent DNA repair in human embryonic kidney (HEK293T) cells expressing luciferase-tagged ELG1 | HEK293T ELG1-luciferase reporter, luminescence, 16 h; DNA damage induced by 5-fluorouridine | Potency, µM (titrated, usually from 46.1 µM), without a hit: at the top dose activity change, negative = inhibition, actives largely listed as inhibitors | actives 2.3% (n = 330,000); further: on the % scale 0 is the no-effect control and ±100 the full control effect; nearly all actives have a fitted effect of over 55% in size
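5-Fluorouridine DNA damage + compound/DMSO, 2,000 cells/well, 16 h, 37 °C/5% CO2. ONE-Glo, 30 min RT, luminescence. Readout = decrease in reporter signal.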
FLuc modulator: qHTS profiling assay for firefly luciferase inhibitor/activator using purifed enzyme and Km concentrations of substrates (counterscreen for miR-21 project); AID 588342, 2011; purified FLuc, Km substrates, luminescence inhibition; Luciferin 4-monooxygenase (Photinus pyralis), P08659; actives 6.9% (n = 360,000); Potency, µM (top dose mostly 57.5 µM), for inactives: top-dose activity change, negative = inhibition, actives largely listed as inhibitors;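 further: plate controls were vehicle for no effect and reference inhibitor for full effect; nearly all actives have a fitted effect of over 55% in size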
Target sequence (P08659 whole entry, looked up): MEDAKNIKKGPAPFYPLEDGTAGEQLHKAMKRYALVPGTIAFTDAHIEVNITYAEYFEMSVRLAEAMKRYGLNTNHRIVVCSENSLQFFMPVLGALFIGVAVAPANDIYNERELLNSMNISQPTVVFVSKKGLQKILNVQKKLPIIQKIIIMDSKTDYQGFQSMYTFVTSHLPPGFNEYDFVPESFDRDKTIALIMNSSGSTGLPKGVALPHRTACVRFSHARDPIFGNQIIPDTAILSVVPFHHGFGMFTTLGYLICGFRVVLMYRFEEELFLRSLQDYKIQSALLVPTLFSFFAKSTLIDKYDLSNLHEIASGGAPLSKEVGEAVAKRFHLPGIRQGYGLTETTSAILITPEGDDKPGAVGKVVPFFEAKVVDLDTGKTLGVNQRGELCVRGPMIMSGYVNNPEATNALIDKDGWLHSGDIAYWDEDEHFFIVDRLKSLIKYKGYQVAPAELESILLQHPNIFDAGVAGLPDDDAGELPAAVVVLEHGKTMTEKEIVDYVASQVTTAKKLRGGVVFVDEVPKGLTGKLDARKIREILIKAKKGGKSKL
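Biochemical qHTS of compounds, final roughly 60 µM downward over six points, against 10 nM purified firefly luciferase using Km concentrations of substrates (10 uM D-luciferin, 10 uM ATP) in Tris acetate pH 7.5 buffer; luminescence output.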
SMN2 splice enh: qHTS Assay for Enhancers of SMN2 Splice Variant Expression | HEK293 SMN2-luciferase splicing reporter, luminescence, 30-36 h | Potency, µM (highest dose often 46.1 µM), for the others: at the top dose activity change, positive = activation, hits mostly activators | actives 2.8% (n = 210,000) | AID 1458, 2008; further: % of control where 0% means no effect; nearly all actives have a fitted effect of over 55% in size
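HEK293 cells carry an SMN2 […]–luciferase reporter in which exon 7 inclusion puts luciferase in frame. Cells were plated 10-12 h before compound addition, then incubated 30-36 h at 37C. ONE-Glo luminescence was read; sodium butyrate at 4.5 mM final served as control.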
* = called active by the depositor; ? = inconclusive; . = no result shown; [ ] = another dose, or the depositor's remark. The call rests on the fitted dose curve; in most records, active means well fitted curve in the direction sought with a large enough effect; inconclusive means small, poorly fitted or top-dose-only effect, or another doubt; inactive means no such curve, though single readings can be large; an effect the other way counts as inactive or inconclusive. Potency means the concentration at half of the fitted maximal effect.

SMILES	NPC1 promoter act	Rab9 promoter act	ELG1 genotox	ELG1 DNA repair	FLuc modulator	SMN2 splice enh
CCn1cnc2sc(C(=O)Nc3ccc4c(c3)OCO4)c(C)c2c1=O	?	2.82µM*	8.91µM*	?	10.7µM*	12.6µM*
O=C(CN1C(=O)C2CCCCC2C1=O)Nc1ccc(OC(F)F)c(Cl)c1 (stereo unspecified)	-0.6%	0.2%	-1.9%	2.2%	2.5%	.
C(=N\Nc1nc2ccccc2[nH]1)/c1c[nH]c2ccccc12	?	?	?	?	7.57µM*	?
CCN(Cc1ccccc1)S(=O)(=O)c1cc(C(=O)NCC2CCCCC2)ccc1OC	-4.0%	0.5%	-4.3%	23.1µM*	2.3%	-36.3%
Cc1ccc(NC(=O)CCC(=O)c2cccs2)cc1F	19.8%	?	17.9%	5.0%	8.49µM*	.
Cc1ccc(NC(=O)c2cnn(-c3ccccc3)c2C)c(C)c1	2.51µM*	3.16µM*	?	?	12µM*	.
COc1ccc(OC)c(NC(=O)c2ccc3c(c2)c(C)c(C)n3Cc2ccc(F)cc2)c1	.	.	.	.	-9.0%	.
Cc1cccc(-c2nc3sc(C)cc3c(=O)o2)c1	23.0%	12.5%	12.3%	?	2.69µM*	.
COc1ccc(NC(=O)c2ccco2)cc1NC(=O)COc1cc(C)ccc1C(C)C	.	.	.	.	5.0%	-9.5%
CC1CCCCC1NC(=O)NC(=O)COC(=O)c1ccc(OC(F)F)cc1 (stereo unspecified)	2.4%	0.6%	0.8%	9.2%	0.7%	.
CCN(CC)S(=O)(=O)c1ccc(N(C)C)c(NC(=O)CSCc2c(C)noc2C)c1	0.3%	2.4%	-4.2%	20.6µM*	-4.5%	.
O=C(NCCN1CCOCC1)c1sc2cc(Cl)ccc2c1Cl	1.3%	0.0%	16.0%	?	-16.3%	.
COc1ccc(N2CC(C(=O)NC3=NCCS3)CC2=O)cc1 (stereo unspecified)	-2.7%	-5.6%	3.5%	16.1%	-1.2%	-6.4%
O=C(Nc1ccc(N=Nc2ccccc2)cc1)c1ccc(Cl)cc1Cl	-8.1%	2.5%	4.4%	21.5%	2.4%	-4.2%
COc1ccc(-n2c(O)c(C=Nc3ccccc3)c3ccccc3c2=O)cc1	-1.8%	-9.4%	?	4.2%	0.4%	-2.8%
COc1ccc(-c2cc(=O)c3c(O)c(OC)c(O)cc3o2)cc1	3.16µM*	3.55µM*	1.83µM*	?	0.269µM*	.
CC1(C)CCC(=O)N2CC[C@H]3C[C@H](OC(=O)Nc4ccccc4)C[C@@H]1[C@H]32	?	?	19.4%	?	19µM*	.
COc1ccc(C2C=C(c3ccc(Cl)cc3)Nc3nc(-c4ccc(Cl)cc4)nn32)cc1 (stereo unspecified)	.	.	.	.	-14.4%	1.0%
Oc1ccccc1-c1nc(NCC2CCCO2)c2ccccc2n1 (stereo unspecified)	2.4%	-5.4%	-26.0%	23.1µM*	0.2%	-39.5%
O=C(/C=C/Nc1ccc([N+](=O)[O-])cc1)c1ccc(Br)cc1	24.3%	?	?	?	-2.8%	23.0%
CCCCc1nn2c(=O)cc(COC(=O)c3ccccc3NC(=O)c3ccccc3OC)nc2s1	.	.	.	.	-8.1%	.
Nc1c(-c2ccc3c(c2)OCCO3)oc2ccccc2c1=O	?	?	10.3µM*	?	9.53µM*	.
O=C(Cn1nnc(-c2ccc3c(c2)OCO3)n1)Nc1ccccc1C(=O)O	?	26.7%	?	?	15.1µM*	.
O=P(c1ccccc1)(c1ccccc1)C(O)c1ccccn1 (stereo unspecified)	6.3%	0.6%	0.4%	1.0%	-0.4%	.
COc1ccc(/C=N/NC(=O)c2cc(-c3ccccc3)nc3ccccc23)cc1O	1.7%	1.2%	-6.0%	-4.9%	5.36µM*	.
SMILES	NPC1 promoter act	Rab9 promoter act	ELG1 genotox	ELG1 DNA repair	FLuc modulator	SMN2 splice enh
Cc1nnc(NCCc2ccccc2)c2ccccc12	1.58µM*	1.41µM*	9.2µM*	?	7.57µM*	.
COc1ccc(-c2nc(Cn3c(SCc4ccc(C)cc4)nc4ccncc43)c(C)o2)cc1OC	14.4%	?	-0.4%	13µM*	1.69µM*	16.3%
Cc1cc(NC(=O)c2ccc3c(c2)OCO3)ccc1NC(=O)c1ccccc1	14.8%	14.3%	?	?	?	.
COC(=O)C(C(C)=O)C(NC(=O)OC(C)(C)C)c1ccccc1 (stereo unspecified)	.	.	.	.	.	4.8%
CC(=O)Nc1cccc(NC(=O)c2oc3ccccc3c2C)c1	3.16µM*	3.55µM*	?	?	6.01µM*	11.2µM*
O=c1c2ccccc2cnn1CCOc1ccccc1	0.0891µM*	0.1µM*	?	?	0.301µM*	.
Cc1ccccc1OCC(=O)Nc1ccccc1-c1ccccc1	0.891µM*	0.891µM*	?	?	4.78µM*	?
O=C(c1cccc(F)c1)N1CCC2(CCCN(c3ncccn3)C2)CC1	.	.	.	.	.	-12.7%
COc1ccc(/C=N/NC(=O)c2cccc(NC(=O)c3ccccc3Cl)c2)c(OC)c1	9.5%	2.1%	14.2%	-6.8%	4.26µM*	-28.5%
CCN(CC)c1ccc2cc(-c3nc(-c4ccccc4)no3)c(=O)oc2c1	.	.	.	.	6.01µM*	.
CN(C)S(=O)(=O)c1ccc(C(=O)NNC(=O)C23CC4CC(CC(C4)C2)C3)cc1	.	.	0.6%	0.0%	.	.
Nc1nc(-c2ccc(Cl)cc2)nnc1-c1ccc(Br)cc1	1.78µM*	1.12µM*	?	?	?	.
Cc1ccc(-n2cc(C(=O)c3cc(Cl)ccc3O)cc(C#N)c2=O)cc1	-5.6%	-5.6%	3.2%	-7.5%	-0.2%	-35.3%
CC(C)C(=O)N[C@@H]1c2ccccc2CC[C@H]1OCc1ccccc1	.	.	0.9%	-2.3%	.	.
NC(=O)c1ccc(N=Nc2c(O)c3ccccc3[nH]c2=O)cc1	8.2%	8.3%	0.9%	7.1%	?	.
COc1cccc(CN2CCN(c3nc4nonc4nc3N3CCCCC3)CC2=O)c1	-2.2%	2.4%	1.4%	8.8%	0.9%	.
O=C1CCCc2nc(N3CCCCC3)sc21	17.7%	27.8%	20.6µM*	?	?	?
COc1ccc(C)cc1NC(=O)CN1C(=O)COc2ccc(C)cc21	-5.1%	1.2%	1.9%	-10.0%	1.0%	.
CCc1ccc(C2=CC(c3c(F)cccc3Cl)n3c(nc4ccccc43)N2)cc1 (stereo unspecified)	.	.	.	.	19µM*	.
